Read-out in assay [1]: Interleukin-8 (IL8), CXCL8 (gene 3576)
Kind of assay: BSK_CASM3C_IL8: BioMAP Diversity Plus: CASM3C Assay for Interleukin-8 (IL8) Biomarker Activity (AID 2283042).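 Also: IL-8 protein level quantified by ELISA.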 As to conditions: primary human coronary artery smooth muscle cells; actives raise or lower the signal.

Read-out in assay [2]: Human Leukocyte Antigen - DR isotype (HLADR), HLA-DRA (gene 3122)
Description: BSK_CASM3C_HLADR: BioMAP Diversity Plus: CASM3C Assay for Human Leukocyte Antigen - DR isotype (HLADR) Biomarker Activity (AID 2283043).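 Also: cell-surface HLA-DR protein level quantified by ELISA.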 As to conditions: primary human coronary artery smooth muscle cells; actives raise or lower the signal.

Read-out in assay [3]: Macrophage colony-stimulating factor (MCSF), CSF1 (gene 1435)
Kind of assay: BSK_CASM3C_MCSF: BioMAP Diversity Plus: CASM3C Assay for Macrophage colony-stimulating factor (MCSF) Biomarker Activity (AID 2283044).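 Also: M-CSF protein amount quantified by ELISA after 24 h exposure.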 As to conditions: primary human coronary artery smooth muscle cells; actives raise or lower the signal.

Read-out in assay [4]: Low-density lipoprotein receptor (LDLR), LDLR (gene 3949)
Kind of assay: BSK_CASM3C_LDLR: BioMAP Diversity Plus: CASM3C Assay for Low-density lipoprotein receptor (LDLR) Biomarker Activity (AID 2283045).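 Also: LDLR protein level on the cell surface quantified by ELISA.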 Particulars: primary human coronary artery smooth muscle cells; actives raise or lower the signal.

Read-out in assay [5]: Monocyte Chemoattractant Protein-1 (MCP1), CCL2 (gene 6347)
Description: BSK_CASM3C_MCP1: BioMAP Diversity Plus: CASM3C Assay for Monocyte Chemoattractant Protein-1 (MCP1) Biomarker Activity (AID 2283046).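 Also: MCP-1 level quantified by ELISA 24 h after dosing.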 As to conditions: primary human coronary artery smooth muscle cells; actives raise or lower the signal.

Assay [6] can be described thus: BSK_CASM3C_Proliferation: Cell Proliferation Assessment in the BioMAP Diversity Plus: CASM3C Assay (AID 2283047).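 Also: sulforhodamine B total protein stain as relative cell number at 560 nm; sub-confluent cells exposed 48 h before staining; fitted both ways against DMSO so gain or loss of cell number.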 As to conditions: primary human coronary artery smooth muscle cells.
Read-out in assay [7]: Monokine induced gamma interferon (MIG), CXCL9 (gene 4283)
Kind of assay: BSK_CASM3C_MIG: BioMAP Diversity Plus: CASM3C Assay for Monokine induced gamma interferon (MIG) Biomarker Activity (AID 2283048).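 Also: MIG protein level measured by ELISA.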 As to conditions: primary human coronary artery smooth muscle cells; actives raise or lower the signal.

Read-out in assay [8]: serum amyloid A (SAA), SAA1 (gene 6288)
Kind of assay: BSK_CASM3C_SAA: BioMAP Diversity Plus: CASM3C Assay for serum amyloid A (SAA) Biomarker Activity (AID 2283049).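 Also: SAA protein level quantified by ELISA.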 As to conditions: primary human coronary artery smooth muscle cells; actives raise or lower the signal.

The nature of assay [9]: BSK_CASM3C_SRB: Viability Assessment in the BioMAP Diversity Plus: CASM3C Assay (AID 2283050).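 Also: cells exposed to compound for 24 h.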 As to conditions: primary human coronary artery smooth muscle cells.
Read-out in assay [10]: Thrombomodulin, THBD (gene 7056)
Kind of assay: BSK_CASM3C_Thrombomodulin: BioMAP Diversity Plus: CASM3C Assay for Thrombomodulin Biomarker Activity (AID 2283051).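 Also: thrombomodulin protein level measured by ELISA 24 h after dosing.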 As to conditions: primary human coronary artery smooth muscle cells; actives raise or lower the signal.

Read-out in assay [11]: Tissue Factor, F3 (gene 2152)
Kind of assay: BSK_CASM3C_TissueFactor: BioMAP Diversity Plus: CASM3C Assay for Tissue Factor Biomarker Activity (AID 2283052).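 Also: cell surface tissue factor protein level read by ELISA.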 As to conditions: primary human coronary artery smooth muscle cells; actives raise or lower the signal.

Read-out in assay [12]: Interferon-gamma inducible Protein 10 (IP10), CXCL10 (gene 3627)
Kind of assay: BSK_hDFCGF_IP10: BioMAP Diversity Plus: hDFCGF Assay for Interferon-gamma inducible Protein 10 (IP10) Biomarker Activity (AID 2283053). Particulars: primary human foreskin fibroblasts; actives raise or lower the signal. The gist of the method:
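Primary human foreskin fibroblasts exposed to chemicals for 24 h. IP-10 measured by ELISA; changes fitted bidirectionally against DMSO baseline.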

Read-out in assay [13]: Urokinase-type plasminogen activator receptor (uPAR), PLAUR (gene 5329)
Description: BSK_CASM3C_uPAR: BioMAP Diversity Plus: CASM3C Assay for Urokinase-type plasminogen activator receptor (uPAR) Biomarker Activity (AID 2283054).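 Also: cell-surface uPAR protein level quantified by ELISA.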 Particulars: primary human coronary artery smooth muscle cells; actives raise or lower the signal.

Read-out in assay [14]: Vascular cell adhesion molecule 1 (VCAM1), VCAM1 (gene 7412)
Description: BSK_CASM3C_VCAM1: BioMAP Diversity Plus: CASM3C Assay for Vascular cell adhesion molecule 1 (VCAM1) Biomarker Activity (AID 2283055).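 Also: VCAM-1 protein level quantified by ELISA on the cells.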 Particulars: primary human coronary artery smooth muscle cells; actives raise or lower the signal.

Read-out in assay [15]: Collagen III, COL3A1 (gene 1281)
Kind of assay: BSK_hDFCGF_CollagenIII: BioMAP Diversity Plus: hDFCGF Assay for Collagen III Biomarker Activity (AID 2283056). As to conditions: primary human foreskin fibroblasts; actives raise or lower the signal. The gist of the method: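 hDFCGF primary human dermal fibroblasts; 24 h chemical exposure; collagen III by ELISA; bidirectional curve fit vs DMSO baseline (gain or loss of signal).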

Read-out in assay [16]: Epidermal growth factor receptor (EGFR), EGFR (gene 1956)
Description: BSK_hDFCGF_EGFR: BioMAP Diversity Plus: hDFCGF Assay for Epidermal growth factor receptor (EGFR) Biomarker Activity (AID 2283057). As to conditions: primary human foreskin fibroblasts; actives raise or lower the signal. The gist of the method:
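Primary human foreskin fibroblasts (hDFCGF system), sampled 24 h after dosing; EGFR quantified by ELISA. Bidirectional fit relative to DMSO baseline; SRB total-protein staining in parallel cultures for cytotoxicity.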

The nature of assay [17]: BSK_hDFCGF_Proliferation: Cell Proliferation Assessment in the BioMAP Diversity Plus: hDFCGF Assay (AID 2283059).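 Also: curves fitted for both rise and fall of signal versus DMSO baseline.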 Particulars: primary human foreskin fibroblasts. A digest of the protocol: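 Sub-confluent human foreskin fibroblast cultures receive test chemical […]. Relative cell number is quantified by sulforhodamine B staining (0.1%, after 10% TCA fixation) at 560 nm, with bidirectional fitting referenced to DMSO.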

Read-out in assay [18]: Macrophage colony-stimulating factor (MCSF), CSF1 (gene 1435)
Kind of assay: BSK_hDFCGF_MCSF: BioMAP Diversity Plus: hDFCGF Assay for Macrophage colony-stimulating factor (MCSF) Biomarker Activity (AID 2283060). As to conditions: primary human foreskin fibroblasts; actives raise or lower the signal. A digest of the protocol:
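ELISA read-out of M-CSF in human dermal foreskin fibroblast cultures, 24 h after chemical dosing; gain or loss of signal fitted bidirectionally relative to DMSO baseline.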

A short description of assay [19]: BSK_hDFCGF_SRB: Viability Assessment in the BioMAP Diversity Plus: hDFCGF Assay (AID 2283061).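 Also: cells exposed to compound for 24 h before the read.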 As to conditions: primary human foreskin fibroblasts. A digest of the protocol: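 Primary human foreskin fibroblasts; 24 h post-dose; fixed 10% TCA, stained 0.1% SRB, A560 read; total protein as overt cytotoxicity measure; curves fit bidirectionally vs DMSO control.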

“And” between values parts separate entries of the source, which are not always exact repeats. Identical values can stand only once. Some compounds were tested as several samples or in several runs, with calls that do not always agree. The source made the active and inactive calls. The calls were made as follows: active = hit-call score of the fitted dose curve at least 0.9, where 1 is the maximum; inactive = score below 0.9.

As for `CC(C)(C)c1ccc(O)c(C(C)(C)C)c1`, the concentration at half-maximal activity (AC50) – broadly, the concentration at which the activity in the assay is half-maximal – in [1] was 27.2 µM (active); in [2] it was 9.55 µM (active); in assay [3] it was 13.2 µM (active); in assay [4], 12.3 µM (active); in [5], 13.7 µM (active); in assay [6] it was 11.4 µM (active). For the same molecule, the AC50 in assay [7] was 15.3 µM (active); in assay [8], 12.4 µM (active); in [9] it was 26.7 µM (active); in assay [10], 35.9 µM (active); in [11] it was 20 µM (active); in assay [12], 10.1 µM (active). The AC50 in [13] was 7.58 µM (active); in assay [14], 29.1 µM (active); in assay [15], 8.81 µM (active); in [16] it was 13.2 µM (active); in assay [17], 11.4 µM (active); in assay [18], 8.8 µM (active). Besides, the concentration at half-maximal activity (AC50) in assay [19] was 11.9 µM (active).
Regarding `FC(F)(I)C(F)(F)C(F)(F)C(F)(F)C(F)(F)C(F)(F)I`, the AC50 in [1] is 30 µM (active) [middle of 5 runs]; in assay [3] it was 25.9 µM (active) [middle of 5 runs]; in assay [4], 22 µM (active) [middle of 5 runs]; in assay [5], 21.6 µM (active) [middle of 5 runs]; in assay [6], 13.6 µM (active) [middle of 5 runs]; in assay [7], 29.7 µM (active) [middle of 5 runs]. Moreover, the concentration at half-maximal activity (AC50) in assay [8] is 17 µM (active) [middle of 5 runs]; in assay [9], 23.3 µM (active) [middle of 5 runs]; in [10], 17.8 µM (active) and 50.8 µM (active) and 7.99 µM (active); in assay [11], 23.7 µM (active) and 16.2 µM (active) and 30 µM (active); in assay [12] it was 5.72 µM (active) [middle of 5 runs]; in assay [13] it was 23.7 µM (active) [middle of 5 runs]. In addition, the AC50 in assay [14] is 19.8 µM (active) [middle of 5 runs]; in [15] it was 4.16 µM (active) [middle of 5 runs]; in [17], 2.06 µM (active) [middle of 5 runs]; in assay [18] it was 4.77 µM (active) [middle of 5 runs]. Moreover, the outcome in assay [10], in assay [11] and in assay [16] was inactive.
With `CCC(=C(c1ccc(O)cc1)c1ccc(OCCN(C)C)cc1)c1ccccc1`, the half-maximal activity concentration (AC50) in assay [1] is 24.4 µM (active); in assay [2], 17.4 µM (active); in assay [3] it was 18.4 µM (active); in assay [4], 22.7 µM (active); in assay [5] it was 24 µM (active); in assay [6] it was 9.11 µM (active). For the same molecule, the concentration at half-maximal activity (AC50) in assay [7] is 24.8 µM (active); in assay [8], 22.8 µM (active); in assay [9] it was 22.2 µM (active); in assay [11] it was 15.8 µM (active); in [12] it was 10.5 µM (active); in [13], 20.3 µM (active). Besides, the AC50 in assay [14] was 22.3 µM (active); in assay [15], 7.58 µM (active); in [17], 4.77 µM (active); in assay [18], 10.2 µM (active); in [19], 10.7 µM (active). Besides, the result in assay [10] and in assay [16] was inactive.
Consider `Cc1cc(C)c(O)c(C)c1`, for which the outcome in assay [1], in [2], in [3], in assay [4], in assay [5] and in assay [6] was inactive. Moreover, the outcome in assay [7], in [8], in [9], in assay [10], in assay [11] and in assay [12] was inactive. Besides, the outcome in assay [13], in assay [14], in assay [15], in assay [16], in [17] and in assay [18] was inactive.
On to `CC#C[C@]1(O)CC[C@H]2[C@@H]3CCC4=CC(=O)CCC4=C3[C@@H](c3ccc(N(C)C)cc3)C[C@@]21C`, for which the AC50 in assay [1] was 5.69 µM (active); in [6], 31.1 µM (active); in [9], 31.8 µM (active); in assay [13], 30.6 µM (active); in [15], 12.9 µM (active); in assay [17], 26.6 µM (active). In [19], the AC50 is 20 µM (active). Besides, the outcome in assay [2], in assay [3], in [4], in [5], in [7] and in assay [8] was inactive. For the same molecule, the outcome in [10], in assay [11], in assay [12], in [14], in assay [16] and in assay [18] was inactive.

These data come from PubChem BioAssay (EPA / NIEHS).
